Several values for one entry are separate records, joined by “and”; a condition that tells them apart may be missing. Identical values can stand only once. About 79,000 compounds went through this panel and 15% of them were active in at least one assay; those are over-represented in the sample as a whole. Activity calls are given as the source filed them. Rule as the data show it: active = growth inhibition above about 70%; inactive = the rest.
Assays:
[1] = NCI Yeast Anticancer Drug Screen. Data for the rad52 strain (AID 147);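 also: 0% = growth of vehicle-treated control cultures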; conditions: S. cerevisiae rad52 mutant growth inhibition, hits give high values
In short: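 Measured: yeast growth inhibition. System: strain with a defined DNA damage repair alteration. Reference: vehicle-treated control cultures.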

[2] = NCI Yeast Anticancer Drug Screen. Data for the wt1 strain (AID 149);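 also: 0% = growth of vehicle-treated wt1 cultures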; conditions: S. cerevisiae wt1 strain (SPY 50644) growth inhibition, hits give high values
In short: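 Compounds are added to wt1 yeast cultures. Growth is then measured. Inhibition is expressed relative to vehicle-treated controls.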

[3] = NCI Yeast Anticancer Drug Screen. Data for the rad50EPP+ strain (AID 151);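 also: 0% = growth of vehicle-treated control cultures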; conditions: S. cerevisiae rad50 mutant strain, hits give high values
In short: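 One strain with a rad50 alteration (rad50EPP+) was compound-treated, its growth then compared to that of vehicle controls.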

[4] = NCI Yeast Anticancer Drug Screen. Data for the mgt1 strain (AID 153); conditions: S. cerevisiae mgt1 mutant growth inhibition, hits give high values
In short: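 After exposure of the mgt1 yeast mutant to compound, growth was measured and reported as inhibition compared with vehicle controls.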

[5] = NCI Yeast Anticancer Drug Screen. Data for the rad50 strain (AID 155);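 also: 0% = growth of vehicle-only cultures of the same strain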; conditions: S. cerevisiae rad50 strain growth inhibition, hits give high values
In short: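 Inhibition values express reduced yeast growth in compound-treated cultures relative to vehicle-treated controls.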

[6] = NCI Yeast Anticancer Drug Screen. Data for the mec2-1 strain (AID 157); conditions: S. cerevisiae mec2-1 strain, hits give high values
In short: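 Test agents were screened against the mec2-1 yeast strain, with defined DNA repair or cell cycle alteration. Growth was scored as inhibition against vehicle-only controls.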

[7] = NCI Yeast Anticancer Drug Screen. Data for the rad14 strain (AID 159);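 also: 0% = growth of vehicle-treated control cultures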; conditions: S. cerevisiae rad14 strain growth inhibition, hits give high values
In short: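 A mutant yeast strain defective in DNA damage repair is treated with compound; inhibition of its growth is scored against untreated, vehicle-exposed cultures.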

[8] = NCI Yeast Anticancer Drug Screen. Data for the sgs1 mgt1 strain (AID 161);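 also: 0% = growth of cultures given vehicle only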; conditions: S. cerevisiae sgs1 mgt1 strain, hits give high values
In short: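 Genetically altered yeast, compound exposure, growth inhibition relative to vehicle.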

[9] = NCI Yeast Anticancer Drug Screen. Data for the CLN2oe strain (AID 163);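 also: 0% = growth of vehicle-only control cultures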; conditions: S. cerevisiae CLN2oe strain, hits give high values
In short: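 Here, growth inhibition in a cell-cycle-altered yeast strain after compound exposure was quantified against vehicle control growth.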

[10] = NCI Yeast Anticancer Drug Screen. Data for the cln2 rad14 strain (AID 165);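 also: 0% = growth equal to vehicle treated cultures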; conditions: S. cerevisiae cln2 rad14 strain, hits give high values
In short: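 Growth of compound-exposed yeast (cln2 rad14 genotype) measured and expressed as inhibition relative to vehicle.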

[11] = NCI Yeast Anticancer Drug Screen. Data for the bub3 strain (AID 167); conditions: S. cerevisiae bub3 mutant strain, hits give high values
In short: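 Steps: expose the mutant yeast strain to compound; grow alongside vehicle-treated cultures; measure growth; express inhibition against the vehicle cultures.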

[12] = NCI Yeast Anticancer Drug Screen. Data for the wt2 strain (AID 169);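 also: 0% = growth of vehicle-treated yeast cultures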; conditions: S. cerevisiae wt2 strain growth inhibition, hits give high values
In short: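 Genetically defined yeast strains from a DNA-repair/cell-cycle panel were used. Compound-exposed yeast growth was measured, and the inhibition was calculated relative to vehicle treatment.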

[13] = NCI Yeast Anticancer Drug Screen. Data for the mlh1 strain (AID 171);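 also: 0% = growth of vehicle-treated control cultures of the same strain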; conditions: S. cerevisiae mlh1 strain growth inhibition, hits give high values
In short: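 Here the genetically defined yeast mutant is grown with each compound, and the extent to which its growth falls below that of vehicle-exposed cells is reported.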

[14] = NCI Yeast Anticancer Drug Screen. Data for the sgs1 strain (AID 173);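 also: 0% = growth of vehicle-only control cultures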; conditions: S. cerevisiae sgs1 mutant, hits give high values
In short: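 Relative growth inhibition, referenced to vehicle, was determined in a yeast strain with a defined alteration affecting DNA damage repair or cell cycle control after compound exposure.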

[15] = NCI Yeast Anticancer Drug Screen. Data for the mlh1 rad18 strain (AID 175); conditions: S. cerevisiae mlh1 rad18 strain growth inhibition, hits give high values
In short: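 In this whole-cell yeast screen, a strain with altered DNA damage repair is challenged with compound, and its growth is measured against matched vehicle-treated controls.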

[16] = NCI Yeast Anticancer Drug Screen. Data for the rad18 strain (AID 177); conditions: S. cerevisiae rad18 mutant growth inhibition, hits give high values
In short: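 Screen uses a yeast strain with a defined lesion in DNA damage repair; compound effect is read as loss of growth compared to untreated vehicle cultures.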

[17] = at 5.0 µM (retest, dose inferred, filed as 0.5)
[18] = at 50.0 µM (retest, dose inferred, filed as 5.0)

Measured: growth inhibition

Cc1ccc(CC2(OCCN(C)C)CCC(C(C)(C)C)CC2)cc1 (stereo unspecified)
active: [1]; at 100.0 µM 98% | [2]; at 100.0 µM 99% | [3]; at 100.0 µM 97% | [4]; at 33.0 µM 84% | [4]; at 100.0 µM 99% | [5]; [18] 100% | [5]; at 50.0 µM 98.6% and 98.5% | [5]; at 100.0 µM 98% | [6]; [18] 99% and 93% | [6]; at 50.0 µM 98.5% and 99.3% | [6]; at 100.0 µM 99% | [7]; at 33.0 µM 92% | [7]; at 100.0 µM 98% | [8]; [18] 85% and 91% | [8]; at 50.0 µM 98.7% and 99.4% | [9]; at 100.0 µM 98% | [10]; [18] 89% and 76% | [10]; at 50.0 µM 99.2% and 99.5% | [11]; [18] 99% | [11]; at 50.0 µM 87.5% and 99.2% | [11]; at 100.0 µM 98% | [12]; at 100.0 µM 99% | [13]; at 33.0 µM 85% | [13]; at 100.0 µM 98% | [14]; at 33.0 µM 82% | [14]; at 100.0 µM 99% | [15]; [18] 100% and 99% | [15]; at 50.0 µM 99.5% and 99.4% | [16]; at 100.0 µM 98%
inactive: [1]; at 1.2 µM 8% | [1]; at 3.7 µM 3% | [1]; at 11.0 µM 8% | [1]; at 33.0 µM 37% | [2]; at 1.2 µM 9% | [2]; at 3.7 µM 12% | [2]; at 11.0 µM -5% | [2]; at 33.0 µM 9% | [3]; at 1.2 µM -4% | [3]; at 3.7 µM -9% | [3]; at 11.0 µM -3% | [3]; at 33.0 µM -2% | [4]; at 1.2 µM 14% | [4]; at 3.7 µM 12% | [4]; at 11.0 µM 21% | [5]; at 1.2 µM -3% | [5]; at 3.7 µM 0% | [5]; [17] 13% and 12% | [5]; at 11.0 µM 7% | [5]; at 33.0 µM 64% | [6]; at 1.2 µM -7% | [6]; at 3.7 µM -11% | [6]; [17] -8% and -7% | [6]; at 11.0 µM -7% | [6]; at 33.0 µM 43% | [7]; at 1.2 µM -7% | [7]; at 3.7 µM -3% | [7]; at 11.0 µM 15% | [8]; [17] -5% and -7% | [9]; at 1.2 µM -23% | [9]; at 3.7 µM -18% | [9]; at 11.0 µM -11% | [9]; at 33.0 µM 42% | [10]; [17] 20% and 10% | [11]; at 1.2 µM -23% | [11]; at 3.7 µM -24% | [11]; [17] 11% and 7% | [11]; at 11.0 µM -11% | [11]; at 33.0 µM 6% | [12]; at 1.2 µM -19% | [12]; at 3.7 µM -8% | [12]; at 11.0 µM -16% | [12]; at 33.0 µM 36% | [13]; at 1.2 µM 3% | [13]; at 3.7 µM -1% | [13]; at 11.0 µM 13% | [14]; at 1.2 µM 24% | [14]; at 3.7 µM 26% | [14]; at 11.0 µM 41% | [15]; [17] 9% and 10% | [16]; at 1.2 µM 3% | [16]; at 3.7 µM -14% | [16]; at 11.0 µM -12% | [16]; at 33.0 µM 36%

CN(C)c1ccc2c(SCC(=O)OCC(=O)[C@@]3(O)CC[C@H]4[C@@H]5CCC6=CC(=O)C=C[C@]6(C)[C@H]5C(=O)C[C@@]43C)c3ccc(N(C)C)cc3nc2c1
active: [1]; at 33.0 µM 90% | [1]; at 100.0 µM 92% | [2]; at 33.0 µM 91% | [2]; at 100.0 µM 91% | [3]; at 100.0 µM 83% | [4]; at 33.0 µM 89% | [4]; at 100.0 µM 88% | [5]; at 11.0 µM 71% | [5]; at 33.0 µM 90% | [5]; [18] 89% | [5]; at 100.0 µM 89% | [6]; at 33.0 µM 90% | [6]; [18] 86% | [6]; at 50.0 µM 72.9% | [6]; at 100.0 µM 90% | [7]; at 33.0 µM 90% | [7]; at 100.0 µM 88% | [8]; [18] 92% | [8]; at 50.0 µM 78.7% | [9]; at 33.0 µM 89% | [9]; at 100.0 µM 89% | [10]; [18] 78% | [10]; at 50.0 µM 80.7% | [11]; at 33.0 µM 87% | [11]; [18] 95% | [11]; at 50.0 µM 72.3% | [11]; at 100.0 µM 89% | [12]; at 100.0 µM 83% | [13]; at 33.0 µM 86% | [13]; at 100.0 µM 87% | [14]; at 11.0 µM 71% | [14]; at 33.0 µM 91% | [14]; at 100.0 µM 90% | [15]; [18] 86% | [15]; at 50.0 µM 84.5% | [16]; at 11.0 µM 74% | [16]; at 33.0 µM 90% | [16]; at 100.0 µM 87%
inactive: [1]; at 1.2 µM -7% | [1]; at 3.7 µM -8% | [1]; at 11.0 µM 46% | [2]; at 1.2 µM 16% | [2]; at 3.7 µM -16% | [2]; at 11.0 µM 64% | [3]; at 1.2 µM 1% | [3]; at 3.7 µM 6% | [3]; at 11.0 µM 6% | [3]; at 33.0 µM 63% | [4]; at 1.2 µM -27% | [4]; at 3.7 µM -37% | [4]; at 11.0 µM 69% | [5]; at 1.2 µM -31% | [5]; at 3.7 µM -13% | [5]; [17] 7% | [5]; at 50.0 µM 60.2% | [6]; at 1.2 µM -10% | [6]; at 3.7 µM -5% | [6]; [17] 13% | [6]; at 11.0 µM 55% | [7]; at 1.2 µM -12% | [7]; at 3.7 µM -22% | [7]; at 11.0 µM 66% | [8]; [17] 12% | [9]; at 1.2 µM 9% | [9]; at 3.7 µM 16% | [9]; at 11.0 µM 53% | [10]; [17] 0% | [11]; at 1.2 µM -13% | [11]; at 3.7 µM -4% | [11]; [17] 22% | [11]; at 11.0 µM 55% | [12]; at 1.2 µM -89% | [12]; at 3.7 µM -74% | [12]; at 11.0 µM -15% | [12]; at 33.0 µM 67% | [13]; at 1.2 µM -15% | [13]; at 3.7 µM -30% | [13]; at 11.0 µM 46% | [14]; at 1.2 µM 2% | [14]; at 3.7 µM -18% | [15]; [17] 50% | [16]; at 1.2 µM -9% | [16]; at 3.7 µM 6%

Source: PubChem BioAssay (NCI)
